Reference: PubChem BioAssay (EPA / NIEHS)
Values joined by “and” are separate entries in the source; they are usually repeats but may differ in a detail not shown here. Identical values can stand only once. Records with an inconclusive call do not appear. Some structures have more than one record in an assay (separate samples or runs), and their calls can disagree. Active and inactive are the calls of the source. Rule for the calls, unless noted: active = hit-call score of the fitted dose curve at least 0.9, where 1 is the maximum; inactive = score below 0.9.

Legend:
[1] = read-out: NAD(P)H dehydrogenase [quinone] 1 (NQO1), NQO1 (gene 1728); test: LTEA_HepaRG_NQO1: Life Technologies and Expression Analysis (LTEA) Assay for NAD(P)H dehydrogenase [quinone] 1 (NQO1) using HepaRG (AID 2283526); conditions: mRNA level, 48 h; actives raise or lower the signal
Summary of the method: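 qRT-PCR read-out (Fluidigm TaqMan), normalized to three housekeeping genes, after 48 h chemical exposure of HepaRG cells. Concentrations: eight points, top 100 uM, half-log steps, 0.5% DMSO vehicle. Gain or loss of signal fitted relative to DMSO.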

[2] = read-out: Nuclear factor erythroid 2-related factor 2 (Homo sapiens) (UniProt Q16236); test: LTEA_HepaRG_NFE2L2: Life Technologies and Expression Analysis (LTEA) Assay for Nuclear factor erythroid 2-related factor 2 (NFE2L2) Transcription Factor using HepaRG (AID 2283527); conditions: mRNA level, 48 h; actives raise or lower the signal
Summary of the method: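 NFE2L2 transcript level was read by qRT-PCR (housekeeping ACTB/GAPDH/POLR2A normalisation) after 48 h chemical treatment of HepaRG in serum-free induction medium. Duplicate 8-point half-log curves, top 100 uM, 0.5% DMSO vehicle; up- or down-regulation fitted against vehicle.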

[3] = read-out: succinate dehydrogenase complex iron sulfur subunit B (SDHB), SDHB (gene 6390); test: LTEA_HepaRG_SDHB: Life Technologies and Expression Analysis (LTEA) Assay for succinate dehydrogenase complex iron sulfur subunit B (SDHB) using HepaRG (AID 2283528); conditions: mRNA level, 48 h; actives raise or lower the signal
Summary of the method: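 Readout is SDHB transcript level by qRT-PCR, normalised to three housekeeping genes and fitted bidirectionally against 0.5% DMSO vehicle. Human HepaRG cells were treated for 48 h at up to 100 uM.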

[4] = read-out: Signal transducer and activator of transcription 3 (Homo sapiens) (UniProt P40763); test: LTEA_HepaRG_STAT3: Life Technologies and Expression Analysis (LTEA) Assay for Signal transducer and activator of transcription (STAT3) using HepaRG (AID 2283529); conditions: mRNA level, 48 h; actives raise or lower the signal
Summary of the method: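 STAT3 transcript quantified by qRT-PCR against three housekeeping genes (ACTB, GAPDH, POLR2A), fitted both directions relative to DMSO. HepaRG cultures exposed 48 h to eight half-log concentrations, top 100 uM, 0.5% DMSO, serum-free induction medium.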

[5] = read-out: solute carrier (SLCO1B1), SLCO1B1 (gene 10599); test: LTEA_HepaRG_SLCO1B1: Life Technologies and Expression Analysis (LTEA) Assay for solute carrier (SLCO1B1) using HepaRG (AID 2283530); conditions: mRNA level, 48 h; actives raise or lower the signal
Summary of the method: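 SLCO1B1 transcript read by qRT-PCR (Fluidigm arrays), normalized to three housekeeping genes, after 48 h chemical exposure of HepaRG cells; bidirectional concentration-response fitting versus 0.5% DMSO baseline. Eight-point half-log series, maximum 100 uM.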

[6] = read-out: Transforming Growth Factor (TGFA), TGFA (gene 7039); test: LTEA_HepaRG_TGFA: Life Technologies and Expression Analysis (LTEA) Assay for Transforming Growth Factor (TGFA) using HepaRG (AID 2283532); conditions: mRNA level, 48 h; actives raise or lower the signal
Summary of the method: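 TGFA transcript quantified by qRT-PCR (Fluidigm arrays) against three housekeeping genes, after 48 hours chemical treatment of HepaRG cells. Top concentration 100 uM with half-log dilutions, 8 points, duplicates, 0.5% DMSO.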

[7] = read-out: Transforming Growth Factor (TGFB1), TGFB1 (gene 7040); test: LTEA_HepaRG_TGFB1: Life Technologies and Expression Analysis (LTEA) Assay for Transforming Growth Factor (TGFB1) Transporter using HepaRG (AID 2283533); conditions: mRNA level, 48 h; actives raise or lower the signal
Summary of the method: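 qRT-PCR readout of TGFB1 transcript in HepaRG lysates, normalized to three housekeeping genes; gain or loss of signal fitted relative to 0.5% DMSO vehicle. Exposure: 48 h, 8-point curve from 100 uM, duplicate wells.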

TIMP1, TIMP1 (gene 7076) = test: LTEA_HepaRG_TIMP1: Life Technologies and Expression Analysis (LTEA) Assay for TIMP1 using HepaRG (AID 2283534); conditions: mRNA level, 48 h; actives raise or lower the signal;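 note: TaqMan qRT-PCR signal normalized to ACTB GAPDH and POLR2A housekeeping genes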
Summary of the method: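 HepaRG, 48 h exposure, 8-pt half-log series from 100 uM in 0.5% DMSO, duplicates; TIMP1 transcript by Fluidigm qRT-PCR, housekeeping-normalized; bidirectional curve fit vs DMSO baseline.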

[8] = read-out: Tumor necrosis factor receptor 1 (TNFRSF1A), TNFRSF1A (gene 7132); test: LTEA_HepaRG_TNFRSF1A: Life Technologies and Expression Analysis (LTEA) Assay for Tumor necrosis factor receptor 1 (TNFRSF1A) using HepaRG (AID 2283535); conditions: mRNA level, 48 h; actives raise or lower the signal
Summary of the method: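 HepaRG, 48 h plating then 48 h chemical exposure, serum-free induction media; 8-pt CRC from 100 uM, half-log, 0.5% DMSO vehicle, duplicates. Readout: TaqMan qRT-PCR (Fluidigm), housekeeping-gene normalized; bidirectional fit vs DMSO.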

[9] = read-out: Thyroid Hormone Responsive (THRSP), THRSP (gene 7069); test: LTEA_HepaRG_THRSP: Life Technologies and Expression Analysis (LTEA) Assay for Thyroid Hormone Responsive (THRSP) using HepaRG (AID 2283536); conditions: mRNA level, 48 h; actives raise or lower the signal
Summary of the method: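 THRSP transcript quantified by Fluidigm qRT-PCR against three housekeeping genes after 48 h chemical exposure of HepaRG cells in serum-free induction medium; eight-point half-log series, top 100 uM, 0.5% DMSO vehicle, duplicate wells.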

[10] = read-out: Cellular tumor antigen p53 (Homo sapiens) (UniProt P04637); test: LTEA_HepaRG_TP53: Life Technologies and Expression Analysis (LTEA) Assay for Tumor Protein P53 (TP53) using HepaRG (AID 2283537); conditions: mRNA level, 48 h; actives raise or lower the signal
Summary of the method: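 Read-out is TP53 transcript level by microfluidic qRT-PCR, normalised to three housekeeping genes and fitted bidirectionally against DMSO. Human HepaRG cells received compounds for 48 h, highest concentration 100 uM.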

[11] = read-out: UDP glucuronosyltransferase (UGT1A1), UGT1A1 (gene 54658); test: LTEA_HepaRG_UGT1A1: Life Technologies and Expression Analysis (LTEA) Assay for UDP glucuronosyltransferase (UGT1A1) using HepaRG (AID 2283538); conditions: mRNA level, 48 h; actives raise or lower the signal
Summary of the method: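 HepaRG, 48 h chemical exposure (top 100 uM, half-log 8-pt, 0.5% DMSO vehicle), duplicate wells; qRT-PCR (TaqMan, Fluidigm array) for UGT1A1 mRNA, housekeeping-normalized; bidirectional curve fit vs DMSO baseline.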

[12] = read-out: UDP glucuronosyltransferase (UGT1A6), UGT1A6 (gene 54578); test: LTEA_HepaRG_UGT1A6: Life Technologies and Expression Analysis (LTEA) Assay for UDP glucuronosyltransferase (UGT1A6) using HepaRG (AID 2283539); conditions: mRNA level, 48 h; actives raise or lower the signal
Summary of the method: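 qRT-PCR readout of UGT1A6 mRNA (normalized to ACTB/GAPDH/POLR2A) in differentiated HepaRG cells after 48 h chemical exposure; 8 concentrations, top 100 uM, half-log steps, 0.5% DMSO. Bidirectional curve fit relative to DMSO baseline.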

[13] = read-out: X-box binding protein 1 (XBP1), XBP1 (gene 7494); test: LTEA_HepaRG_XBP1: Life Technologies and Expression Analysis (LTEA) Assay for X-box binding protein 1 (XBP1) using HepaRG (AID 2283540); conditions: mRNA level, 48 h; actives raise or lower the signal
Summary of the method: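 HepaRG, 48 h exposure, 8-pt half-log CRC top 100 uM, 0.5% DMSO vehicle, duplicates. Readout: TaqMan qRT-PCR of XBP1 mRNA, housekeeping-normalised (ACTB/GAPDH/POLR2A); bidirectional fit vs DMSO baseline.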

[14] = LTEA_HepaRG_LDH_cytotoxicity: Cytotoxicity Assessment in the Life Technologies and Expression Analysis (LTEA) Assay (AID 2283563; active = hit-call score of the fitted dose curve at least 0.9, where 1 is the maximum;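 for AC50: LDH activity released into spent culture medium as a marker of cell death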)
Summary of the method: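 HepaRG (human liver line), 48 h exposure, 8-pt half-log series from 100 uM, 0.5% DMSO vehicle, duplicates. Read-out: LDH in spent medium. Positive-direction fit vs DMSO baseline.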

[15] = TOX21_p53_BLA_p2_viability: Viability Assessment in the Tox21 HCT-116 p53 Agonism Beta-lactamase Assay, Phase 2 (AID 2283591; active = hit-call score of the fitted dose curve at least 0.9, where 1 is the maximum;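 note: actives lower the ATP signal meaning cytotoxicity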)
Summary of the method: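 Cytotoxicity readout: CellTiter-Glo ATP luminescence, 30 min at room temperature, after the beta-lactamase read. Cells were HCT116 exposed 16 h at 37C to compounds pin-transferred at 217-fold dilution from DMSO stocks.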

[16] = biological target: Cellular tumor antigen p53 (Homo sapiens) (UniProt P04637); test: TOX21_p53_BLA_p2_ratio: Tox21 HCT-116 p53 Agonism Beta-lactamase Assay, Ratio, Phase 2 (AID 2283592; active = hit-call score of the fitted dose curve at least 0.9, where 1 is the maximum)
Chain of Cellular tumor antigen p53 (Homo sapiens) (P04637 whole entry, looked up): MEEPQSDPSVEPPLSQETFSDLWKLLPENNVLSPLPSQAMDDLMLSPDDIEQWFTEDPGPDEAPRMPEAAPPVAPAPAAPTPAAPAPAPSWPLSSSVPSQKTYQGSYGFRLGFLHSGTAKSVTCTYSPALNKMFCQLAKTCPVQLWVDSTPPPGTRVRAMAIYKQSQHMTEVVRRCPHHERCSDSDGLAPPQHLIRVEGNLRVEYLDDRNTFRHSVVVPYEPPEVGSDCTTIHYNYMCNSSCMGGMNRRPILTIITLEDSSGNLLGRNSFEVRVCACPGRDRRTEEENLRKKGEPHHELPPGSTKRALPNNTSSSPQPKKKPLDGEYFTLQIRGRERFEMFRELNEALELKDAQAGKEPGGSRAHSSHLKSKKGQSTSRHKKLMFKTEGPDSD
Summary of the method: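 Readout: blue/green (460/530 nm) FRET emission ratio after 2 h CCF4-AM loading at room temperature, excitation 405 nm. HCT116 p53 bla cells, 16 h compound exposure at 37C, 5% CO2; agonist direction fitted against DMSO baseline.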

[17] = TOX21_p53_BLA_p3_viability: Viability Assessment in the Tox21 HCT-116 p53 Agonism Beta-lactamase Assay, Phase 3 (AID 2283593; active = hit-call score of the fitted dose curve at least 0.9, where 1 is the maximum;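 note: cells exposed to compound for 16 h before reading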)
Summary of the method: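 Cellular ATP was quantified by CellTiter-Glo luminescence, read after 30 min at room temperature. Beforehand, HCT116 cells (4000/well) received compound 5 h post-seeding, 217-fold diluted from DMSO, then incubated 16 h at 37C.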

[18] = ATG_XTT_Cytotoxicity: Cytotoxicity Assessment in the Attagene TRANS-FACTORIAL HepG2 Assay (AID 2283584; active = hit-call score of the fitted dose curve at least 0.9, where 1 is the maximum)
Summary of the method: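 XTT readout of cell number in transfected HepG2 cells, 24 h post-dosing; DMSO serves as negative control and baseline, with activity taken as loss of viability signal.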

Measured: AC50

Chain of Signal transducer and activator of transcription 3 (Homo sapiens) (P40763 whole entry, looked up): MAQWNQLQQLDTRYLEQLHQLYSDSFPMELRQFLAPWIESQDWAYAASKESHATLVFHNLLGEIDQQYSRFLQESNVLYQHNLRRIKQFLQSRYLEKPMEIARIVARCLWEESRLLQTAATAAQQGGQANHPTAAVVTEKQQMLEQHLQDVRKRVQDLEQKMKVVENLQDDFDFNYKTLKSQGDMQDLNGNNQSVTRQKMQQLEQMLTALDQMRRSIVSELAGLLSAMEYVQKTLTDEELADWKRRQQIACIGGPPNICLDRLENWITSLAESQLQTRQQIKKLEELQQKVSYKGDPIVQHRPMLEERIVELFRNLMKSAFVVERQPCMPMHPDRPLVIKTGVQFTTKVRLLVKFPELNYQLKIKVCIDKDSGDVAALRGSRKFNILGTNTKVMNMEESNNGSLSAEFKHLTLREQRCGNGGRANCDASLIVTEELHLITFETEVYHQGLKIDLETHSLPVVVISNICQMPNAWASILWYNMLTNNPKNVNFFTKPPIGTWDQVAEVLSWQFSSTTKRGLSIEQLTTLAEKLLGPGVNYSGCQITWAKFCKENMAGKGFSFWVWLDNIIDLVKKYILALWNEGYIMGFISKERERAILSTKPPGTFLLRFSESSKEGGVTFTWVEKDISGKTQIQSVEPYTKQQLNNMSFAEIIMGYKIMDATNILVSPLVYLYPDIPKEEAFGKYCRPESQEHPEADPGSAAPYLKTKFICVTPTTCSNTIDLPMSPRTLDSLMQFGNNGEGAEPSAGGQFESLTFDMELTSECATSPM
Chain of Nuclear factor erythroid 2-related factor 2 (Homo sapiens) (Q16236 whole entry, looked up): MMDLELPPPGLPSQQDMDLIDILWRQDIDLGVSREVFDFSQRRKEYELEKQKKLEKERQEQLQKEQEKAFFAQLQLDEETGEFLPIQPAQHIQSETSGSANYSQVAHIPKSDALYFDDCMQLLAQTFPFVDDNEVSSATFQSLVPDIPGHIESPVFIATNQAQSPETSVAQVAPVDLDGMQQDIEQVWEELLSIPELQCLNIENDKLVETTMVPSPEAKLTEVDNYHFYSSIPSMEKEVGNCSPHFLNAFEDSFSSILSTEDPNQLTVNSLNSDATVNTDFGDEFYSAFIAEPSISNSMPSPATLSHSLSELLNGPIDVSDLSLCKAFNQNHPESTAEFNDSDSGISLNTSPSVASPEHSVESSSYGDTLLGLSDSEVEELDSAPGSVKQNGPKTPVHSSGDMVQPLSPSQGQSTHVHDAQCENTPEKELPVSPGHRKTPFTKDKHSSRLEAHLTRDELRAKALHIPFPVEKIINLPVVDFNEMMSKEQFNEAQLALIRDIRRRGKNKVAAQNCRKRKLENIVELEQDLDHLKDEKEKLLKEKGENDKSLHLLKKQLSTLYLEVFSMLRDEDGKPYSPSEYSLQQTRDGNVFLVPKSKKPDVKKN

COC(=O)N(C(=O)N1CO[C@@]2(C(=O)OC)Cc3cc(Cl)ccc3C2=N1)c1ccc(OC(F)(F)F)cc1
active: [2] 10 µM | [5] 59 µM | [9] 40 µM | [11] 10 µM | [14] 60.5 µM | [16] 46.3 µM
not listed: [18]
inactive: all other assays above

CC1(C)CON(Cc2ccccc2Cl)C1=O
active: [11] 9.92 µM
not listed: [15] | [16] | [18]
inactive: all other assays above

O=C1C2CC=CCC2C(=O)N1SC(Cl)(Cl)Cl (stereo not given)
inactive: [1] | [2] | [3] | [4] | [5] | [6] | [7] | TIMP1, TIMP1 (gene 7076) | [8] | [10] | [11] | [12] | [13] | [15] | [16] | [17]
active: [9] 16.2 µM | [14] 74.5 µM | [15] 25.6 µM | [16] 4.12 µM and 7.62 µM

COC(=O)NC(=S)Nc1ccccc1NC(=S)NC(=O)OC
active: [2] 50 µM | [11] 14.3 µM
not listed: [17] | [18]
inactive: all other assays above

C=CCOC(=O)C(C)(C)OC(=O)c1cc(-n2c(=O)cc(C(F)(F)F)n(C)c2=O)ccc1Cl
active: [11] 23.1 µM
not listed: [17] | [18]
inactive: all other assays above

CCNP(=S)(OC)O/C(C)=C/C(=O)OC(C)C (stereo not given)
active: [2] 9.92 µM | [9] 32.6 µM | [11] 9.32 µM
not listed: [16] | [17] | [18]
inactive: all other assays above

CCC(C)n1c(=O)[nH]c(C)c(Br)c1=O (stereo not given)
active: [2] 7.04 µM | [4] 31.8 µM | [5] 29 µM | [9] 18.5 µM | [11] 5.95 µM | [13] 30.5 µM
not listed: [1] | [17] | [18]
inactive: all other assays above

COCC(=O)N(c1c(C)cccc1C)C(C)C(=O)OC (stereo not given)
not listed: [18]
inactive: all other assays above

N#Cc1c[nH]cc1-c1cccc2c1OC(F)(F)O2
active: [2] 84.7 µM | [5] 50 µM | [9] 18 µM | [10] 71.3 µM | [11] 34.3 µM | [16] 7.61 µM
not listed: [7]
inactive: all other assays above

CCCCOCN(C(=O)CCl)c1c(CC)cccc1CC
active: [11] 50 µM
not listed: [17] | [18]
inactive: all other assays above

CCSC(=O)N1CCCCCC1
not listed: [16] | [18]
inactive: all other assays above

Nc1cnn(-c2ccccc2)c(=O)c1Cl
active: [11] 50 µM
not listed: [17] | [18]
inactive: all other assays above

CCOP(=S)(OCC)Oc1nc(Cl)n(C(C)C)n1
active: [9] 26.1 µM | [11] 12.5 µM
not listed: [15] | [17] | [18]
inactive: all other assays above

COc1cc(OC)nc(NC(=O)NS(=O)(=O)c2ncccc2OCC(F)(F)F)n1
active: [5] 9.92 µM
not listed: [16] | [18]
inactive: all other assays above
